In the library only some 21% were active in any assay of this set; here they are far more common.
Pf growth 48h = Primary qHTS for delayed death inhibitors of the malarial parasite plastid, 48 hour incubation; AID 504832, 2011; P. falciparum luciferase growth in erythrocytes, 48 h; Potency, µM (highest dose often 28.7 µM), usual class: inhibitors; actives 5.9% (n = 310,000)
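Firefly luciferase activity from engineered P. falciparum reports growth; inhibitors lower the luminescent signal. Cultures contained 2% hematocrit erythrocytes at 0.1% final parasitemia.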
Shiga toxin inh = A qHTS for Small Molecule Inhibitors of Shiga Toxin | Vero cells, Shiga toxin protein synthesis inhibition reporter | inhibition, % at 38.7 µM | actives 9.2% (n = 290,000); in the data active = inhibition mostly above about 28%, no sharp cut-off; inactive = mostly below about 43%
NS1 function inh = qHTS Assay for Inhibitors of Influenza NS1 Protein Function. Potency, µM (highest dose often 46.1 µM). actives 0.4% (n = 270,000). AID 2326, 2010; calls by dose curve; note: actives are rising curves; nearly all actives have a fitted effect of over 50% in size
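Compounds were scored for reversing the slow growth caused by influenza A NS1 in S. cerevisiae, measured by optical density at 600 nm. Assay medium contained 2% galactose at pH 6.0; NS1-free yeast of the same strain were the positive control.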
FBPA Giardia inh = qHTS Assay for Inhibitors of Fructose-1,6-bisphosphate Aldolase from Giardia Lamblia; A8B2U2; purified Giardia FBPA; Potency, µM (series often up to 59.6 µM), most hits filed as inhibitors; actives 0.71% (n = 290,000); AID 2451, 2010; note: nearly all actives have a fitted effect of over 55% in size
Target sequence (A8B2U2 whole entry, looked up): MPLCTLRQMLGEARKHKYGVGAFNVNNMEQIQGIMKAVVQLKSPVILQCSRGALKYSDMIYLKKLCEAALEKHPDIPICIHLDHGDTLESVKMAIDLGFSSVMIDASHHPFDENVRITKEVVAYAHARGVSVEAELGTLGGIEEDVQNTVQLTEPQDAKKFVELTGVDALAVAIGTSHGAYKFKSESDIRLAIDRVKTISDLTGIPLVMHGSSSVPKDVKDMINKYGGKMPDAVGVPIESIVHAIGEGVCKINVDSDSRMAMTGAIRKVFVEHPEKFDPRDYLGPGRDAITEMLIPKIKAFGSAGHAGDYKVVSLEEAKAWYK
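Giardia FBPA (40 nM reagent) was preincubated 10 min at RT with compound (up to 57.5 uM final), then substrate plus GAPDH/TPI/NAD/arsenate coupling system with diaphorase/resazurin was added; resorufin fluorescence (525/598 nm) was read after 20 min.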
CHX counter = Cycloheximide Counterscreen for Small Molecule Inhibitors of Shiga Toxin. cell reporter, cycloheximide protein synthesis inhibition counterscreen. AID 2314, 2010. max response, %. actives 12% (n = 300,000); in the data active = max response mostly above about 13%, no sharp cut-off; inactive = mostly below about 14%; note: read at 38.3 µM for the half of the compounds with a filed dose
Pf growth 96h = Primary qHTS for delayed death inhibitors of the malarial parasite plastid, 96 hour incubation; actives 6.9% (n = 320,000); P. falciparum luciferase reporter growth, 96 h; Potency, µM (highest dose often 28.7 µM), hits mostly inhibitors
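Compounds incubated with erythrocytes infected by luciferase-expressing P. falciparum (2% hematocrit, 0.05% parasitemia final) for 96 hours, 37 C in 5% CO2. Growth inhibition scored as decreased luciferase luminescence.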
A number is an active result. Unless noted, calls come from the whole dose curve; as a rule, active = well fitted curve in the direction sought with a large enough effect; inconclusive = small, poorly fitted or top-dose-only effect, or another doubt; inactive = no such curve, though single readings can be large; an effect the other way counts as inactive or inconclusive.

Cc1cccc(OCC(=O)NCCNC(=O)c2ccccn2)c1 was read as Pf growth 48h inactive, Shiga toxin inh inactive, NS1 function inh inactive, FBPA Giardia inh inactive, CHX counter inactive and Pf growth 96h inactive.
O=C1/C(=C/c2cccnc2)Oc2cc(OS(=O)(=O)c3ccccc3)ccc21 was read as Shiga toxin inh inactive, NS1 function inh inconclusive, FBPA Giardia inh inactive, CHX counter inactive and Pf growth 96h inconclusive.
Screening COc1ccc(C(=O)NCCCCCCNC(=O)c2ccc(OC)cc2)cc1 returned Pf growth 48h inactive, Shiga toxin inh inactive, NS1 function inh inactive, FBPA Giardia inh inactive, CHX counter 16 and Pf growth 96h inactive.
`O=C(CSc1ncnc2nc[nH]c12)Nc1nnc(SCc2ccc(Cl)c(Cl)c2)s1` gave Pf growth 48h inactive, Shiga toxin inh inactive, NS1 function inh inactive, FBPA Giardia inh inactive, CHX counter inactive and Pf growth 96h inactive.
For Cc1ccc(NC(=O)CCNS(=O)(=O)c2ccc3[nH]c(=O)oc3c2)cc1N(C)C the results were Pf growth 48h inactive, Shiga toxin inh inactive, NS1 function inh inactive, FBPA Giardia inh inconclusive, CHX counter inactive and Pf growth 96h inactive.
Cn1cccc1CC(=O)N/N=C\c1cccs1 was read as Pf growth 48h inactive, Shiga toxin inh inactive, NS1 function inh inactive, FBPA Giardia inh inactive, CHX counter inactive and Pf growth 96h inconclusive.
Screening Cc1cccc(NC(=O)CSCC(=O)Nc2cc(S(=O)(=O)N3CCOCC3)ccc2N2CCCC2)c1 returned Pf growth 48h inconclusive, Shiga toxin inh inactive, NS1 function inh inactive, FBPA Giardia inh inactive, CHX counter inactive and Pf growth 96h inconclusive.
`CCNC(=O)NC1(C(=O)Nc2ccc3c(c2)CCC3)CCCCC1` gave Pf growth 48h inactive, Shiga toxin inh inactive, NS1 function inh inactive, FBPA Giardia inh inactive, CHX counter inactive and Pf growth 96h 2.94µM.
Screening Cc1ccccc1C(=O)N1CCC(C(=O)Nc2ccc3c(c2)OCO3)CC1 returned Pf growth 48h inactive, Shiga toxin inh inactive, NS1 function inh inactive, FBPA Giardia inh inactive, CHX counter inactive and Pf growth 96h inactive.
`CC(C)N(Cc1ccccc1)C(=O)COC(=O)C1CCN(c2ccc(C(F)(F)F)cn2)CC1` gave Pf growth 48h inactive and Pf growth 96h inactive.
Screening COCc1cc(C)nc(SCC(=O)Nc2ccc(N3CCOCC3)cc2)c1C#N returned Pf growth 48h inactive, Shiga toxin inh inactive, NS1 function inh inactive, FBPA Giardia inh inactive, CHX counter inactive and Pf growth 96h inactive.
Screening CCC(=Nc1ccccc1N)c1c(O)[nH]c(=O)[nH]c1=O returned Pf growth 48h inactive, Shiga toxin inh 98.8, NS1 function inh inactive, FBPA Giardia inh inactive, CHX counter 51.8 and Pf growth 96h inconclusive.
O=C(Nc1ccc(Cl)cc1)c1ccc2ncsc2c1 was read as Pf growth 48h inactive, Shiga toxin inh 122.5, NS1 function inh inactive, FBPA Giardia inh inactive, CHX counter 46.2 and Pf growth 96h inactive.
Screening COc1ccc(C(=O)NC(=S)N2CCCCC2)cc1 returned Shiga toxin inh 40.4, NS1 function inh inconclusive, FBPA Giardia inh inactive, CHX counter 19.4 and Pf growth 96h inactive.
Screening CC(C)(C)N=C1NN=C(c2cc3ccccc3o2)CS1 returned Pf growth 48h inactive, Shiga toxin inh 86, NS1 function inh inactive, FBPA Giardia inh inactive, CHX counter 30 and Pf growth 96h inconclusive.
For Cc1ccccc1OCc1nc2ccccc2c(=O)n1/N=C/c1ccco1 the results were Pf growth 48h inactive, Shiga toxin inh 63.6, NS1 function inh inactive, FBPA Giardia inh inactive, CHX counter 32.9 and Pf growth 96h inconclusive.
Screening CSc1cccc(NC(=O)c2cccc3cccnc23)c1 returned Pf growth 48h inactive, Shiga toxin inh 98, NS1 function inh inactive, FBPA Giardia inh inactive, CHX counter 34 and Pf growth 96h inactive.
`O=C(Oc1ccccc1)N1CCC2(CC1)CN(c1ccccc1)C2` gave FBPA Giardia inh inactive.
